Results reported in PubChem BioAssay (Tox21).
Records with an inconclusive call do not appear. The source made the active and inactive calls. Unless noted, the call rests on the fitted dose curve; in most records, active means well fitted curve in the direction sought with a large enough effect in the repeat runs; inconclusive means weak or mixed curves; inactive means no such curve, though single readings can be large; an effect the other way counts as inactive or inconclusive.

How the values were obtained:
[1] = qHTS assay to identify small molecule antagonists of the estrogen receptor alpha (ER-alpha) signaling pathway using the BG1 cell line in the presence of 0.1 nM 17-beta-estradiol - cell viability counter screen (AID 1259241); further: nearly all actives have a fitted effect of over 40% in size
Outline: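 Cells were plated and left 24 hr, compounds in DMSO were pinned in, 17beta-estradiol was added to 0.1 nM final, and after 22 hr CellTiter-Fluor reagent was added for 30 min before fluorescence was read.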

[2] = qHTS assay to identify small molecule antagonists of the androgen receptor (AR) signaling pathway using the MDA cell line in the presence of 0.5 nM R1881 - cell viability counter screen (AID 1259242); further: nearly all actives have a fitted effect of over 45% in size
Outline: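 R1881 at 0.5 nM final stimulated MDA-kb2 cells during 16 hr compound treatment at 37C. Cytotoxicity read: CellTiter-Fluor fluorescence after 30 min.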

[3] = qHTS assay to identify small molecule phospholipidosis (PLD) inducers (AID 1259344; active means well fitted curve in the direction sought with a large enough effect; an effect the other way counts as inactive or inconclusive)
Outline: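 HepG2 cells grown on collagen I take up LipidTOX Red while exposed to compound for 24 h; after fixation they are imaged at 20x and pit metrics are extracted.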

[4] = qHTS assay to identify small molecule HDAC inhibitors (AID 1259364);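 further: wild-type HCT-116 cells with endogenous class I/II HDAC activity; top concentration of the series differs between compounds; nearly all actives have a fitted effect of over 45% in size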
Outline: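 Relative class I and II HDAC activity is taken from the luminogenic signal in HCT-116 cells, with compound exposure 2 hr and reagent development 30 min at room temperature.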

[5] = qHTS assay to identify small molecule HDAC inhibitors - cell viability counter screen (AID 1259365); further: series mostly up to about 92 µM; nearly all actives have a fitted effect of over 50% in size
Outline: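 Counter screen in wild-type HCT-116 cells: compounds dissolved in DMSO are pin-transferred onto overnight-plated cells and left 2hr at 37C. ATP-based CellTiter-Glo luminescence then measures viable cells.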

[6] = qHTS assay to identify small molecule agonists of the sonic hedgehog signaling (Shh) pathway - cell viability counter screen (AID 1259366); further: nearly all actives have a fitted effect of over 50% in size
Outline: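 Cells are plated at 2,000 per well and left 4hr at 37C, 5% CO2 before compound addition. After 23hr of treatment, CellTiter-Fluor reagent is added for 1hr at 37C and fluorescence is measured.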

[7] = qHTS assay to identify small molecule antagonists of the sonic hedgehog signaling (Shh) pathway - cell viability counter screen (AID 1259367); further: nearly all actives have a fitted effect of over 55% in size
Outline: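 After a 4 hr settling period, 3T3 Gli1-Luc cells were treated with DMSO-dissolved chemicals and conditioned medium, kept 24 hr at 37C in 5% CO2, and assayed for viability by CellTiter-Fluor fluorescence following 1 hr reagent incubation.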

[8] = qHTS assay to identify small molecule agonists of the sonic hedgehog signaling (Shh) pathway (AID 1259368; calls by dose curve;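 further: NIH/3T3-derived 3T3Gli1-Luc cells carrying a stable Gli1-driven firefly luciferase reporter; series mostly up to about 92 µM; nearly all actives have a fitted effect of over 15% in size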)
Outline: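 Mouse fibroblast (NIH/3T3) reporter cells with stably integrated Gli1-Luc were treated 24 hr with compound; firefly luciferase luminescence served as the read-out.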

[9] = qHTS assay to identify small molecule antagonists of the sonic hedgehog signaling (Shh) pathway (AID 1259369; calls by dose curve; further: nearly all actives have a fitted effect of over 45% in size)
Outline: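 Conditioned medium drives Shh signalling in 3T3Gli1-Luc cells; compounds in DMSO co-applied, 24hr at 37 C, then luciferase luminescence.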

[10] = qHTS assay to identify small molecule agonists of the androgen receptor (AR) signaling pathway in the presence of an antagonist - cell viability counter screen (AID 1259379);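 further: MDA-kb2 human breast cancer cells carrying an MMTV luciferase reporter; series mostly up to about 92 µM; nearly all actives have a fitted effect of over 25% in size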
Outline: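 A CellTiter-Fluor read-out measured viability of MDA-kb2 reporter cells (MMTV promoter with AR and GR response elements). Treatment: nilutamide 3.0uM final with compounds at 15 concentrations, 16 hr, 37C, 0% CO2.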

[11] = qHTS assay to identify small molecule antagonists of the estrogen receptor beta (ER-beta) signaling pathway - cell viability counter screen (AID 1259382); further: series mostly up to about 92 µM; nearly all actives have a fitted effect of over 55% in size
Outline: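 Agonist-stimulated (1nM E2) ER-beta-UAS-bla HEK293T cells are incubated with library compounds for 16 hr at 37C. Cell viability is then assessed in the reporter-assay wells by adding CellTiter-Glo and reading luminescence after 30 min.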

[12] = qHTS assay to identify small molecule agonists or antagonists of the thyroid stimulating hormone receptor (TSHR) signaling pathway - wild type cell line counter screen (AID 1259384; calls by dose curve)
Outline: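 Wild-type HEK293 cells were plated 18 h at 37 C/5% CO2, pin-dosed with compound plus Ro20-1724 medium, held 30 min at room temperature, then given cAMP-d2 and anti-cAMP-cryptate; fluorescence was read after 1 h. Fifteen concentrations, triplicate.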

[13] = biological target: Thyrotropin receptor (Homo sapiens) (UniProt P16473); experiment: qHTS assay to identify small molecule antagonists of the thyroid stimulating hormone receptor (TSHR) signaling pathway (AID 1259385; calls by dose curve; further: nearly all actives have a fitted effect of over 20% in size)
Chain of Thyrotropin receptor (Homo sapiens) (P16473 whole entry, looked up): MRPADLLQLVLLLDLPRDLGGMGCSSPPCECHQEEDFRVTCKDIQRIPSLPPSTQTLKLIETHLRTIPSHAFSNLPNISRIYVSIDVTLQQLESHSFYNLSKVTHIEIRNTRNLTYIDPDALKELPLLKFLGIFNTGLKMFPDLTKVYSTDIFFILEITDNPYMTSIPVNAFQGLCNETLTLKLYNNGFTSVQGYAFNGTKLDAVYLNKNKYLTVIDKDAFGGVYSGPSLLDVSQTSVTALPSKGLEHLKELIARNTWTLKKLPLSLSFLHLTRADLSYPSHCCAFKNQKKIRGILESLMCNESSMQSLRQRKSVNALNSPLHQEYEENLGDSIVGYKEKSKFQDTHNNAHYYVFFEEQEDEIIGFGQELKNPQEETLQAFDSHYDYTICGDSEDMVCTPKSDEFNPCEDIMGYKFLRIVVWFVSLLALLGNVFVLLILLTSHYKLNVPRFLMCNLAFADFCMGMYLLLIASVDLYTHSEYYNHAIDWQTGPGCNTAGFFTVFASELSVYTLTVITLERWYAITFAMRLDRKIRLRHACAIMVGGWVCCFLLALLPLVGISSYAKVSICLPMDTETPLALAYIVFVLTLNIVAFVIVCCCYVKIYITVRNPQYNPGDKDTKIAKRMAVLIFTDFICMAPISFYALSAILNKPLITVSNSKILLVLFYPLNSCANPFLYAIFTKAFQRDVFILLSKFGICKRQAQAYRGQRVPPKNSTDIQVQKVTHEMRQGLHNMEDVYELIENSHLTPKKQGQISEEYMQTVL
Outline: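 TSHR-HEK293 cells were plated and held 18 h at 37C/5% CO2, then given compound plus Ro20-1724 and stimulated with TSH at 1.5 ng/mL final. After 30 min at room temperature, cAMP was detected with cAMP-d2/anti-cAMP-cryptate (1 h) by fluorescence.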

[14] = biological target: Estrogen receptor beta (Homo sapiens) (UniProt Q92731); experiment: qHTS assay to identify small molecule agonists of the estrogen receptor beta (ER-beta) signaling pathway (AID 1259377; active means well fitted activation curve with a large enough effect in the signal ratio in the repeat runs, not every such curve was filed as active; the % refers to the signal ratio)
Chain of Estrogen receptor beta (Homo sapiens) (Q92731 whole entry, looked up, the tested form may be a part): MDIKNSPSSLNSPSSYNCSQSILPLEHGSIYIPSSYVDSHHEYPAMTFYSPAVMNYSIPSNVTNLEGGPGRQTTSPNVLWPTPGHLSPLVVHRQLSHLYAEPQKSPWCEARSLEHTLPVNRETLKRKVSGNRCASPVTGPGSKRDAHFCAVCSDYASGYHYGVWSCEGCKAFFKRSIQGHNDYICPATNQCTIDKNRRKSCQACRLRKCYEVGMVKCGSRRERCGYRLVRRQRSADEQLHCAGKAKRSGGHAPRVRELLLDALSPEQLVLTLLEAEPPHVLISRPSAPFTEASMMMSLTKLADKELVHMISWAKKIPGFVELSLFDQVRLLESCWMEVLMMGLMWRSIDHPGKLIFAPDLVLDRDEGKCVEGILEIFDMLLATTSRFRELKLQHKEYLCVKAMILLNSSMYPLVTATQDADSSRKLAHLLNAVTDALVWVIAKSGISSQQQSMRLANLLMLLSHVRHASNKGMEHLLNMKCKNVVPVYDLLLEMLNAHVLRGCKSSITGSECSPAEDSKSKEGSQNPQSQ
Outline: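 Agonist mode cell assay in GripTite HEK293T cells expressing an ER-beta fusion that drives beta-lactamase from an Upstream Activator Sequence; 16 hr compound exposure at 37C, then 2 h LiveBLAzer B/G FRET substrate at room temperature, fluorescence read-out.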

[15] = qHTS assay to identify small molecule agonists of the estrogen receptor beta (ER-beta) signaling pathway - cell viability counter screen (AID 1259380); further: nearly all actives have a fitted effect of over 30% in size
Outline: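 Cells used were ER-beta-UAS-bla HEK293T in medium with 2% charcoal-stripped FBS. They were treated for 16 hr at 37C. Viability came from CellTiter-Glo luminescence.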

[16] = biological target: Estrogen receptor (Homo sapiens) (UniProt P03372); experiment: qHTS assay to identify small molecule agonists of the estrogen receptor alpha (ER-alpha) signaling pathway in the presence of an antagonist (AID 1259383; calls by dose curve; further: top concentration of the series differs between compounds; nearly all actives have a fitted effect of over 15% in size)
Chain of Estrogen receptor (Homo sapiens) (P03372 whole entry, looked up): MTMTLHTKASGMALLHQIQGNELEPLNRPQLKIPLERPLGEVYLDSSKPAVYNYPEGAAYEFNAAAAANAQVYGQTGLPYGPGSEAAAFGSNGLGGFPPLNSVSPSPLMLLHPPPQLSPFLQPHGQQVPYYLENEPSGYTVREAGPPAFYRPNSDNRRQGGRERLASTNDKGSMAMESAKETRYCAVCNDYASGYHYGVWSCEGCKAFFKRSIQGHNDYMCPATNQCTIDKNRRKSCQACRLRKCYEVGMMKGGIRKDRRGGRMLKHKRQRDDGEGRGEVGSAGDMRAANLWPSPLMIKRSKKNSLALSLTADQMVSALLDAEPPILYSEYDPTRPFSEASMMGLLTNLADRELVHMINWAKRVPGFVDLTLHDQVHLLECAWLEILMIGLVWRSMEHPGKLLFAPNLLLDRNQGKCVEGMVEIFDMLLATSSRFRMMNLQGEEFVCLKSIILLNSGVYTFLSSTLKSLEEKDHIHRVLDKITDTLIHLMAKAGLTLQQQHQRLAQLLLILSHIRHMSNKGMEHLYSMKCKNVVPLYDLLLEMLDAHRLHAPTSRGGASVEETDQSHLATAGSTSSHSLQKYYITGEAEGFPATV
Outline: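 Using VM7Luc4E2 cells seeded 24hr before treatment, antagonist ICI-182,780 (10.0nM final) was added, followed by compounds at 15 concentrations. Plates incubated 22hr; ONE-Glo luminescence quantified reporter activity.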

[17] = biological target: Estrogen receptor (Homo sapiens) (UniProt P03372); experiment: qHTS assay to identify small molecule antagonists of the estrogen receptor alpha (ER-alpha) signaling pathway using the BG1 cell line in the presence of 0.1 nM 17-beta-estradiol (AID 1259244); further: nearly all actives have a fitted effect of over 50% in size
Outline: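 VM7Luc4E2; 4xERE-luciferase; 0.1 nM E2 final; 22 h co-incubation, 37C; ONE-Glo luminescence after 30 min at room temperature.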

[18] = biological target: Estrogen receptor beta (Homo sapiens) (UniProt Q92731); experiment: qHTS assay to identify small molecule antagonists of the estrogen receptor beta (ER-beta) signaling pathway (AID 1259378; active means well fitted inhibition curve with a large enough effect in the signal ratio in the repeat runs, not every such curve was filed as active; the % refers to the signal ratio)
Outline: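 ER-beta-UAS-bla HEK293T (GripTite) cells in 2% charcoal-stripped FBS medium were preincubated 6 hr at 37C, dosed with compound, then stimulated with 1 nM E2 (final) for 16 hr; beta-lactamase reporter read by B/G FRET fluorescence after 2 hr substrate loading.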
On the % scale 0 is the no-effect control and ±100 the full control effect.

CCN(CCO)CCCC(C)Nc1ccnc2cc(Cl)ccc12 (stereo unspecified)
inactive: activity change, negative = cytotoxicity [1] -6.05% [at 8.39 µM] | viability change, negative = cytotoxic [2] -0.563% [at 8.39 µM] | Potency [3] | activity change, negative = inhibition [4] 16.3% [at 8.39 µM] | activity change, negative = cytotoxicity [5] 0.62% [at 8.39 µM] | viability change, negative = cytotoxic [6] -3.56% [at 8.39 µM] | viability change, negative = cytotoxic [7] 1.32% [at 8.39 µM] | activity change [8] 0.0324% [at 8.39 µM] | activity change, negative = inhibition [9] 5.56% [at 8.39 µM] | activity change, negative = cytotoxicity [10] -1.54% [at 8.39 µM] | activity change, negative = cytotoxicity [11] -2.09% [at 8.39 µM] | cAMP activity change [12] -5.44% [at 8.39 µM, hits give high values] | activity change, negative = inhibition [13] -2.73% [at 8.39 µM]

c1ccc(-c2nc[nH]c2-c2ccccc2)cc1
inactive: Potency [1] | Potency [2] | Potency [3] | Potency [4] | outcome [5] | Potency [6] | Potency [7] | outcome [8] | Potency [14] | Potency [10] | Potency [11] | Potency [12] | Potency [13]

NC1CCN(c2nc3c(cc2F)c(=O)c(C(=O)O)cn3-c2ccc(F)cc2F)C1 (stereo unspecified)
inactive: Potency [1] | Potency [2] | Potency [3] | Potency [4] | outcome [5] | Potency [7] | outcome [8] | Potency [9] | Potency [10] | Potency [15] | Potency [11] | Potency [16] | Potency [12] | Potency [13]

CN(C(=O)CCCOc1ccc2[nH]c(=O)ccc2c1)C1CCCCC1
inactive: Potency [1] | Potency [2] | Potency [3] | Potency [4] | outcome [5] | Potency [6] | Potency [7] | outcome [8] | Potency [14] | Potency [10] | Potency [15] | Potency [11] | Potency [12] | Potency [13]

COCCO
inactive: Potency [1] | Potency [2] | Potency [17] | Potency [4] | Potency [6] | Potency [7] | outcome [8] | Potency [9] | Potency [10] | Potency [11] | Potency [16]

CC1(C)[C@H]2CC[C@]1(C)[C@H](O)C2
inactive: Potency [1] | Potency [2] | Potency [3] | Potency [4] | outcome [5] | Potency [6] | outcome [8] | Potency [9] | Potency [14] | Potency [18] | Potency [10] | Potency [15] | Potency [11] | Potency [12] | Potency [13]

O=C(O)Cc1cc(I)c(Oc2ccc(O)c(I)c2)c(I)c1
inactive: Potency [1] | Potency [2] | Potency [3] | Potency [4] | outcome [5] | Potency [6] | Potency [7] | outcome [8] | Potency [9] | Potency [10] | Potency [11] | Potency [13]

Cn1c(NCCN(CCO)CCCc2ccc([N+](=O)[O-])cc2)cc(=O)n(C)c1=O
inactive: Potency [1] | Potency [2] | Potency [3] | Potency [4] | outcome [5] | Potency [6] | Potency [7] | outcome [8] | Potency [9] | Potency [14] | Potency [18] | Potency [10] | Potency [15] | Potency [11] | Potency [12]

Cl/C(=C\n1cncn1)c1ccc(Cl)cc1Cl
inactive: Potency [1] | Potency [2] | Potency [3] | Potency [4] | outcome [5] | Potency [6] | Potency [7] | outcome [8] | Potency [9] | Potency [10] | Potency [15] | Potency [11] | Potency [12] | Potency [13]
